How the values were obtained:
[1] = molecular target: T1, GST-Nv-NF-kB (Ser allele) (Nematostella vectensis, UniProt A7UNT2 2-411); test: protein-binding microarray (PBM); PBM: ~300 nM protein, 6 mM HEPES pH 7.8, 80 mM KCl, 0.5 mM EDTA, 0.5 mM EGTA, 6% glycerol, 35 ng/ul poly-dIdC, 1% milk, 1 h, room temperature; Ap Aiptasia and Nv Nematostella (sea anemones) / Co Capsaspora / Aq Amphimedon (sponge) / Dm Drosophila / Hu human; RHD is the Rel homology domain; high values mean tight binding; conditions: dsDNA, one strand shown
T1 sequence: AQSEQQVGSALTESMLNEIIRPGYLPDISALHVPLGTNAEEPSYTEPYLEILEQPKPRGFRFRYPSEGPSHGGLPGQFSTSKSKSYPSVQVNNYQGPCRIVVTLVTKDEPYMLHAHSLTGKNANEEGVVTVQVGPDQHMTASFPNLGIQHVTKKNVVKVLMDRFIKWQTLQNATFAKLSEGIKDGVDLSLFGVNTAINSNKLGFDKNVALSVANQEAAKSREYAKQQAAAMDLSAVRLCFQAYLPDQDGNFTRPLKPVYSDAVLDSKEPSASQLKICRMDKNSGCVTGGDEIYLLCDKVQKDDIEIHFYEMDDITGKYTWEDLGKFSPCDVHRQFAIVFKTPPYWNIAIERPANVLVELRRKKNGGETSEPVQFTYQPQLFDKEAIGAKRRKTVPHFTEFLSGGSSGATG

GST-Hu-p50 = GST-Hu-p50 (Homo sapiens, UniProt P19838 7-356); test: as above; conditions: dsDNA, one strand shown
Sequence of GST-Hu-p50 (P19838 7-356): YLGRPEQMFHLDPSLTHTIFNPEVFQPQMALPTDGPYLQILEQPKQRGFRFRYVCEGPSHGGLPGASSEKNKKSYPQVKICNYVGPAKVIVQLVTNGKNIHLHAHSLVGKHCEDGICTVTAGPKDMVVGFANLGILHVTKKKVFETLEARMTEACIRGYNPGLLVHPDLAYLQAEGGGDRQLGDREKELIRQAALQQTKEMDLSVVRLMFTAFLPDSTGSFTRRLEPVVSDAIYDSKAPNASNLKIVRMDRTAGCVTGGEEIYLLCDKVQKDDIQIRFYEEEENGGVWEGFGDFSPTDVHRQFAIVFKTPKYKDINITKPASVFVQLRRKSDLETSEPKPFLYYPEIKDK

Sequence	binding signal [1]	binding signal (GST-Hu-p50)
CCGATTAACATCAGGTAATCACCTGATGTTAATCGGGTCTTGATTCGCTTGACGCTGCTG	2.78 z-score	2.85 z-score
CCGATTAACATCAGGATATTCCCTGATGTTAATCGGGTCTTGATTCGCTTGACGCTGCTG	4.19 z-score	3.1 z-score
CCGATTAACATCAGAAATTACCATGATGTTAATCGGGTCTTGATTCGCTTGACGCTGCTG	3.08 z-score	2.24 z-score
CCGATTAACATCAAGGGGGTAAATGATGTTAATCGGGTCTTGATTCGCTTGACGCTGCTG	4.81 z-score	4.37 z-score
CCGATTAACATCAGGGAATGTACTGATGTTAATCGGGTCTTGATTCGCTTGACGCTGCTG	3.55 z-score	2.72 z-score
CCGATTAACATCACAAATTCCCATGATGTTAATCGGGTCTTGATTCGCTTGACGCTGCTG	4.59 z-score	3.86 z-score
CCGATTAACATCACCGAATTTGGTGATGTTAATCGGGTCTTGATTCGCTTGACGCTGCTG	1.14 z-score	2.09 z-score
CCGATTAACATCACGGGATTTACTGATGTTAATCGGGTCTTGATTCGCTTGACGCTGCTG	1.41 z-score	2.12 z-score
CCGATTAACATCAGGACTCTCCCTGATGTTAATCGGGTCTTGATTCGCTTGACGCTGCTG	2.28 z-score	3.64 z-score
CCGATTAACATCAGATATTTCCCTGATGTTAATCGGGTCTTGATTCGCTTGACGCTGCTG	5.36 z-score	3.91 z-score
CCGATTAACATCAGTCCCTAAGCTGATGTTAATCGGGTCTTGATTCGCTTGACGCTGCTG	1.05 z-score	2.51 z-score
CCGATTAACATCAGACCTTCCCCTGATGTTAATCGGGTCTTGATTCGCTTGACGCTGCTG	4.59 z-score	4.03 z-score
CCGATTAACATCAGGGGGATCACTGATGTTAATCGGGTCTTGATTCGCTTGACGCTGCTG	5.27 z-score	5.04 z-score
CCGATTAACATCAGGGAATTAACTGATGTTAATCGGGTCTTGATTCGCTTGACGCTGCTG	3.91 z-score	2.81 z-score
CCGATTAACATCAGGAAAAGCCCTGATGTTAATCGGGTCTTGATTCGCTTGACGCTGCTG	1.03 z-score	2.56 z-score
CCGATTAACATCACAGGGAATTCTGATGTTAATCGGGTCTTGATTCGCTTGACGCTGCTG	4.96 z-score	4.29 z-score
CCGATTAACATCACCACTTTCCCTGATGTTAATCGGGTCTTGATTCGCTTGACGCTGCTG	5.06 z-score	3.47 z-score
CCGATTAACATCAAAAAAGACCCTGATGTTAATCGGGTCTTGATTCGCTTGACGCTGCTG	3.81 z-score	3.95 z-score
CCGATTAACATCAATGGGAATTCTGATGTTAATCGGGTCTTGATTCGCTTGACGCTGCTG	4.57 z-score	3.4 z-score
CCGATTAACATCAAGTACCCCCCTGATGTTAATCGGGTCTTGATTCGCTTGACGCTGCTG	4.15 z-score	3.94 z-score
CCGATTAACATCACGGGAATTTCTGATGTTAATCGGGTCTTGATTCGCTTGACGCTGCTG	6.48 z-score	4.6 z-score
CCGATTAACATCACTTTTTCCCATGATGTTAATCGGGTCTTGATTCGCTTGACGCTGCTG	4.35 z-score	3.04 z-score
CCGATTAACATCAGGGTAAAACCTGATGTTAATCGGGTCTTGATTCGCTTGACGCTGCTG	3.53 z-score	2.56 z-score
CCGATTAACATCAGGGGGTGTAATGATGTTAATCGGGTCTTGATTCGCTTGACGCTGCTG	4.19 z-score	3.98 z-score
CCGATTAACATCAGGGGGTGTTATGATGTTAATCGGGTCTTGATTCGCTTGACGCTGCTG	4.85 z-score	5.17 z-score

Sequence	binding signal [1]	binding signal (GST-Hu-p50)
CCGATTAACATCAATTTCCCATATGATGTTAATCGGGTCTTGATTCGCTTGACGCTGCTG	3.63 z-score	3.09 z-score
CCGATTAACATCACCCGATTCCCTGATGTTAATCGGGTCTTGATTCGCTTGACGCTGCTG	4.07 z-score	2.39 z-score
CCGATTAACATCAAACTCTCCCCTGATGTTAATCGGGTCTTGATTCGCTTGACGCTGCTG	4.93 z-score	4.08 z-score
CCGATTAACATCAACAAAGTCCCTGATGTTAATCGGGTCTTGATTCGCTTGACGCTGCTG	6.52 z-score	4.3 z-score
CCGATTAACATCAATTGCCCCCCTGATGTTAATCGGGTCTTGATTCGCTTGACGCTGCTG	3.84 z-score	2.9 z-score
CCGATTAACATCAGGAGTACCCCTGATGTTAATCGGGTCTTGATTCGCTTGACGCTGCTG	2.31 z-score	2.81 z-score
CCGATTAACATCAGGGAATGCCATGATGTTAATCGGGTCTTGATTCGCTTGACGCTGCTG	2.41 z-score	1.54 z-score
CCGATTAACATCAAGTTTTCCCATGATGTTAATCGGGTCTTGATTCGCTTGACGCTGCTG	5.18 z-score	3.3 z-score
CCGATTAACATCAAAACAATCCCTGATGTTAATCGGGTCTTGATTCGCTTGACGCTGCTG	1.53 z-score	2.64 z-score
CCGATTAACATCACCGCCCCCCCTGATGTTAATCGGGTCTTGATTCGCTTGACGCTGCTG	4.44 z-score	4.53 z-score
CCGATTAACATCAGGAATACCCATGATGTTAATCGGGTCTTGATTCGCTTGACGCTGCTG	3.36 z-score	3.18 z-score
CCGATTAACATCACCCCTCCCCATGATGTTAATCGGGTCTTGATTCGCTTGACGCTGCTG	3.22 z-score	3.16 z-score
CCGATTAACATCAGGCTTCCCCCTGATGTTAATCGGGTCTTGATTCGCTTGACGCTGCTG	6.08 z-score	5.25 z-score
CCGATTAACATCAGTAACTCCCTTGATGTTAATCGGGTCTTGATTCGCTTGACGCTGCTG	2.17 z-score	2.5 z-score
CCGATTAACATCAAATAAATCCCTGATGTTAATCGGGTCTTGATTCGCTTGACGCTGCTG	3.53 z-score	3.29 z-score
CCGATTAACATCACGGGGTTCCCTGATGTTAATCGGGTCTTGATTCGCTTGACGCTGCTG	1.48 z-score	2.59 z-score
CCGATTAACATCACGTTATTCCCTGATGTTAATCGGGTCTTGATTCGCTTGACGCTGCTG	3.53 z-score	1.05 z-score
CCGATTAACATCAAAAATCCCGATGATGTTAATCGGGTCTTGATTCGCTTGACGCTGCTG	2.85 z-score	3.62 z-score
CCGATTAACATCAGAAATTTACCTGATGTTAATCGGGTCTTGATTCGCTTGACGCTGCTG	4.13 z-score	3.29 z-score
CCGATTAACATCAAATCGGGAAATGATGTTAATCGGGTCTTGATTCGCTTGACGCTGCTG	2.88 z-score	1.88 z-score
CCGATTAACATCAAGGATTTCCCTGATGTTAATCGGGTCTTGATTCGCTTGACGCTGCTG	6.13 z-score	4.33 z-score
CCGATTAACATCAGGCATTTCCCTGATGTTAATCGGGTCTTGATTCGCTTGACGCTGCTG	3.99 z-score	3.68 z-score
CCGATTAACATCAGGAATGTACCTGATGTTAATCGGGTCTTGATTCGCTTGACGCTGCTG	3.2 z-score	2.14 z-score
CCGATTAACATCAAGAAATTACCTGATGTTAATCGGGTCTTGATTCGCTTGACGCTGCTG	5.68 z-score	3.38 z-score
CCGATTAACATCAAGGTTTTCCCTGATGTTAATCGGGTCTTGATTCGCTTGACGCTGCTG	6.21 z-score	4.23 z-score

Sequence	binding signal [1]	binding signal (GST-Hu-p50)
CCGATTAACATCAGACCTCCCCCTGATGTTAATCGGGTCTTGATTCGCTTGACGCTGCTG	4.4 z-score	3.87 z-score
CCGATTAACATCACATTATCCCCTGATGTTAATCGGGTCTTGATTCGCTTGACGCTGCTG	6.4 z-score	3.94 z-score
CCGATTAACATCAGATTTCCCACTGATGTTAATCGGGTCTTGATTCGCTTGACGCTGCTG	3.83 z-score	2.99 z-score
CCGATTAACATCAGGAGAATCCCTGATGTTAATCGGGTCTTGATTCGCTTGACGCTGCTG	1.07 z-score	1.64 z-score
CCGATTAACATCAAACACTCCCCTGATGTTAATCGGGTCTTGATTCGCTTGACGCTGCTG	4.23 z-score	3.6 z-score
CCGATTAACATCACCAAAACCCCTGATGTTAATCGGGTCTTGATTCGCTTGACGCTGCTG	4.14 z-score	4.83 z-score
CCGATTAACATCAAAAATTTACCTGATGTTAATCGGGTCTTGATTCGCTTGACGCTGCTG	6.08 z-score	3.82 z-score
CCGATTAACATCAGGCAAATCCCTGATGTTAATCGGGTCTTGATTCGCTTGACGCTGCTG	1.09 z-score	1.9 z-score
CCGATTAACATCAGGGAAAATGATGATGTTAATCGGGTCTTGATTCGCTTGACGCTGCTG	6.52 z-score	2.44 z-score
CCGATTAACATCAGGGAATACCATGATGTTAATCGGGTCTTGATTCGCTTGACGCTGCTG	2.61 z-score	1.46 z-score
CCGATTAACATCAGGGACTTACCTGATGTTAATCGGGTCTTGATTCGCTTGACGCTGCTG	5.49 z-score	4.61 z-score
CCGATTAACATCAGAAATCCCGATGATGTTAATCGGGTCTTGATTCGCTTGACGCTGCTG	2.04 z-score	2.55 z-score
CCGATTAACATCAGGAGACTCCCTGATGTTAATCGGGTCTTGATTCGCTTGACGCTGCTG	1.61 z-score	1.93 z-score
CCGATTAACATCAGGGACAAAAATGATGTTAATCGGGTCTTGATTCGCTTGACGCTGCTG	3.37 z-score	2.61 z-score
CCGATTAACATCAAATATACCCATGATGTTAATCGGGTCTTGATTCGCTTGACGCTGCTG	1.7 z-score	1.83 z-score
CCGATTAACATCACCCCTCCCCGTGATGTTAATCGGGTCTTGATTCGCTTGACGCTGCTG	3.23 z-score	3.01 z-score
CCGATTAACATCAAGGTAATCCCTGATGTTAATCGGGTCTTGATTCGCTTGACGCTGCTG	2.34 z-score	1.4 z-score
CCGATTAACATCAGGTAATTTACTGATGTTAATCGGGTCTTGATTCGCTTGACGCTGCTG	3.5 z-score	2.79 z-score
CCGATTAACATCAGGGGGTTAACTGATGTTAATCGGGTCTTGATTCGCTTGACGCTGCTG	4.34 z-score	4.57 z-score
CCGATTAACATCACAACACCCCCTGATGTTAATCGGGTCTTGATTCGCTTGACGCTGCTG	5.01 z-score	4.62 z-score
CCGATTAACATCAGGGAATCTCATGATGTTAATCGGGTCTTGATTCGCTTGACGCTGCTG	3.31 z-score	2.5 z-score
CCGATTAACATCAGAAAATCCCATGATGTTAATCGGGTCTTGATTCGCTTGACGCTGCTG	3.29 z-score	3.86 z-score
CCGATTAACATCATGGTGGTACCTGATGTTAATCGGGTCTTGATTCGCTTGACGCTGCTG	1.05 z-score	1.07 z-score

— paper PMC5700166
